Results from PubChem BioAssay AID624053 (National Center for Advancing Translational Sciences (NCATS), 2012).
Activity calls are given as the source filed them.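 How the source made its calls: active means neuropeptide S receptor blocker with IC50 at or below 10 µM; inconclusive means IC50 above 10 µM but below 20 µM; inactive means IC50 of 20 µM or more.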

What follows are compounds tested against Neuropeptide S receptor (Homo sapiens) (UniProt Q6W5P4) (assay: qHTS for Antagonists of the Neuropeptide S Receptor: SAR in ERK). Conditions: CHO-NPSR cells, NPS-induced pERK1/2 HTRF.
Neuropeptide S receptor (Homo sapiens), sequence (Q6W5P4 whole entry, looked up): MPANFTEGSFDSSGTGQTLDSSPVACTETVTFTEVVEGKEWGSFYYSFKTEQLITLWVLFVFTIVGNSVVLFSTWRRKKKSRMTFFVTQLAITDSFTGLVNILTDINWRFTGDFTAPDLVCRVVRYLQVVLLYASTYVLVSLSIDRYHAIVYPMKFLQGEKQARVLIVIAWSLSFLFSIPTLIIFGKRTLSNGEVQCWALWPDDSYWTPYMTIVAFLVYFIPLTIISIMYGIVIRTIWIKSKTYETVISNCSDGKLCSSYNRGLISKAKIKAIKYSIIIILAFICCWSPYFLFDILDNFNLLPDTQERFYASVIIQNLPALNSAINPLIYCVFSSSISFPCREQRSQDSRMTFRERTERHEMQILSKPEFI
Text: Neuropeptide S receptor (NPSR), previously known as GPR154, is a recently de-orphanized G protein coupled receptor. Its endogenous ligand is the 20 amino acids peptide Neuropeptide S (NPS). […] NPS and its receptor are found in various tissues. Specifically they are highly expressed in brain areas that have been implicated in modulation of arousal, stress and anxiety. Central administration of NPS in mice produces an unusual profile of activity by inducing wakefulness and arousal, while at the same time suppressing anxiety. Therefore, NPSR may represent a novel drug target for the treatment of sleep and anxiety disorders. To identify NPSR antagonists, we developed a cell-based assay with transfected NPS receptor. NPS can stimulate the production of cAMP as well as release intracellular calcium in Chinese hamster ovary cells stably expressing NPS receptor. This change in intracellular calcium can be detected using a calcium indicator dye on a calcium imaging plate reader system (FDSS). […] Reinscheid et al. have demonstarted that the binding of NPS to NPSR activates the phosphorylation of the MAPK extracellular regulated kinase (ERK). Thus NPSR antagonists of ERK activation should reduce ERK phosphorlyation is a dose dependent manner NIH Chemical Genomics Center [NCGC] NIH Molecular Libraries Probe Production centers Network [MLPCN] MLPCN Grant: DA026210 Assay Submitter (PI): Heilig, Markus Alexander
Intracellular pERK1/2 levels were measured using a time-resolved fluorescence resonance energy transfer (TR-FRET) assay by a HTRF Cellul'erk kit (Cisbio, MA). The CHO cells overexpressing NPSR were seeded at 200 microL/well with 25,000 cells in white, tissue culture treated clear bottom 96-well plates (Greiner Bio-One, NC). Following overnight incubation at 37 masculineC with 5% CO2, the growth medium was replaced with 100 microL /well Opti-MEM medium (ATCC, VA) and incubated at 37 degrees C with 5% CO2 for an additional 4 hours. The compounds prepared in 100% DMSO were added to assay plates at 1 microL/well. The assay plates were incubated for 10 min at 37 degrees C with 5% CO2 and NPS solution (2 nM NPS peptide prepared in the Opti-MEM medium with 0.2 % BSA and 0.005 % Tweeen-20) was then added at 100 microL/well. After a 20 min incubation at 37 degrees C with 5% CO2, the media was aspirated and the place plates were placed on ice for 5 min followed by the addition of 50 microL/well of 1 cell lyses solution. The plates were then incubated at room temperature while gently rocking (for mixing) for 15 min. […] After overnight incubation at room temperature in the dark, the plates were measured using the EnVision plate reader similarly as that of cAMP assay.

IC50, active:
O=C1OC(c2ccccc2)(c2ccccc2)N2CCN(C(=O)NCc3ccc(F)cc3)CC12 (centres undefined) 15.8 nM
COc1ccc(C2c3c(ncn(CCN4CCOCC4)c3=N)Oc3ccc4ccccc4c32)cc1OC (centres undefined) 59.7 nM
CCC(C)(CCN1CCOCC1)N(Cc1cc2ccccc2n(C)c1=O)C(=O)C1CCCCC1 (centres undefined) 9 nM
Cc1c(P(=S)(c2ccccc2)c2ccccc2)[n+]2ccccc2n1C/C=C/c1ccccc1 9.3 nM
